For 39 molecules, Potency results are on record in PubChem BioAssay AID489008 (National Center for Advancing Translational Sciences (NCATS), 2010).

Molecules are shown by their SMILES. Results filed as inconclusive are left out. Active and inactive are the calls of the source. Calls follow the shape of the dose curve; as a rule, active = well fitted inhibition curve with a large enough effect; inconclusive = small, poorly fitted or top-dose-only effect; inactive = flat fitted curve, though single readings scatter.
Potency is read from the fitted curve at half-maximal effect.

Ferritin light chain (Equus caballus), sequence (P02791 2-175 limits assumed): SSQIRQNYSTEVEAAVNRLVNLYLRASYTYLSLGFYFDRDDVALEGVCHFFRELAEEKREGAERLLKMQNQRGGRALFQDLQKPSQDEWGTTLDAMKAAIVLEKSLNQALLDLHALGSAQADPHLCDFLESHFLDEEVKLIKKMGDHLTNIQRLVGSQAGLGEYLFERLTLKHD

The target of this test is Ferritin light chain (Equus caballus) (UniProt P02791). As to the kind of experiment: Confirmation Assay for Identification of Novel General Anesthetics. Also: nearly all actives have a fitted effect of over 40% in size. Particulars: apoferritin 1-aminoanthracene fluorescence displacement. The gist of the method:
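Horse apoferritin (10 uM) pre-loaded with 1-AMA (50% saturated, PBS) exposed to compounds 10 min at room temperature; loss of 1-AMA fluorescence (380/535 nm) scaled between free and bound ligand, curves fitted with Hill equation.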
In the case of `O=C1c2ccsc2SCCN1Cc1ccccc1Cl`, the Potency is 14.1 µM (active).

For `Cc1ccccc1CSc1nsc(N)n1`, the Potency was 17.8 µM (active).

In the case of `Cc1cccc(S(=O)(=O)NCCc2ccccc2)c1`, the Potency was 14.1 µM (active).

In the case of `CN(C)c1ccc(C(=S)N2CCCCCC2)cc1`, the Potency is 25.1 µM (active).

Take `CC(C)CCSc1nc2ccccc2[nH]1`: the Potency was 15.8 µM (active).

With `O=C(COC(=O)/C=C/c1ccccc1Cl)NC1CCCCCC1`, the Potency is 6.31 µM (active).

`Oc1ccc(C2C[C@H]3CC[C@@H]2C3)cc1O` (some centres undefined): the Potency was 7.08 µM (active).

On to `NC(=O)COC(=O)CC12CC3CC(CC(C3)C1)C2`, for which the Potency is 15.8 µM (active).

For the molecule `COc1ccc(CNC(=O)CN2N=C(c3ccc(Cl)cc3)CCC2=O)cc1`, the Potency is 20.7 µM (active).

As to `O=C(c1csc2ccccc12)N1CCCCCC1`, the Potency was 31.6 µM (active).

As to `Cc1ccc(C(=O)N2CCCc3ccccc32)c(F)c1F`, the Potency was 22.4 µM (active).

`CC1CCCCC1NC(=O)Cn1nc(-c2ccccc2)ccc1=O` (centres undefined): the Potency is 7.08 µM (active).

Consider `c1cnc(NC2C3CC4CC(C3)CC2C4)nc1` (centres undefined), for which the Potency is 6.31 µM (active).

As to `O=C(NCc1ccccc1)Nc1cccn(Cc2ccccc2)c1=O`, the Potency is 8.91 µM (active).

Take `O=C(COc1ccccc1Cl)N1CCCCCCC1`: the Potency was 15.8 µM (active).

As to `O=C(O)Cc1csc(Nc2cccc(Cl)c2)n1`, the Potency was 12.6 µM (active).

Take `NC(=O)Nc1ccc(Oc2ncc(C(F)(F)F)cc2Cl)cc1`: the Potency is 7.08 µM (active).

With `Cc1cc(OC(C)C)c2c(-c3ccccc3)cc(=O)oc2c1`, the Potency was 35.5 µM (active).

For the molecule `Cc1ccccc1Cn1nnc2sc3c(c2c1=O)CCCC3`, the Potency was 15.8 µM (active).

Take `O=C(CSc1ccccn1)N1CCc2ccccc21`: the Potency was 8.91 µM (active).

Turning to `COc1ccccc1C1SCCN1S(C)(=O)=O` (centres undefined), the Potency is 20 µM (active).

For `CC(C)c1ccc(NC(=O)C2CC3CCC2C3)cc1` (centres undefined), the Potency is 31.6 µM (active).

For `CC1CCCN(C(=O)Cc2cccc3ccccc23)C1` (centres undefined), the Potency is 31.6 µM (active).

In the case of `Cc1ccc(C(=S)N2CCCCCC2)cc1`, the Potency is 28.2 µM (active).

As to `Cc1cc(C(=O)OCC(=O)N2C(C)CCCC2C)c(C)o1` (centres undefined), the Potency is 14.1 µM (active).

As for `Clc1ccc(Nc2nc(C3CC3)cs2)cc1`, the Potency is 39.8 µM (active).

`CC1CCN(c2nc(-c3ccncc3)nc3ccccc23)CC1`: the Potency is 39.8 µM (active).

In the case of `Cc1ccc(C(=O)COC(=O)c2ccc(Br)o2)cc1C`, the Potency was 15.8 µM (active).

Consider `COc1ccc(/C=N/NC(=O)CC(=O)NC2CCCCC2)cc1`, for which the Potency was 6.31 µM (active).

In the case of `Cc1cc(C)n(Cc2ccccc2Cl)n1`, the Potency is 12.6 µM (active).

Take `Nn1cnc2sc3c(c2c1=O)CCC3`: the Potency is 31.6 µM (active).

In the case of `O=S(=O)(NCCCc1ccccc1)c1ccc(F)c(F)c1`, the Potency was 17.8 µM (active).

For the molecule `COc1ccccc1CC(=O)N1CCCc2ccccc21`, the Potency was 31.6 µM (active).

As to `Cc1ccccc1CSCC(=O)N/N=C/c1cccs1`, the Potency is 15.8 µM (active).

With `CC1CCCN(C(=O)COc2ccc(Nc3ccccc3)cc2)C1` (centres undefined), the Potency was 25.1 µM (active).

Regarding `O=S(N1CCc2ccccc21)C12CC3CC(CC(C3)C1)C2` (centres undefined), the Potency was 12.6 µM (active).

With `C=Cc1ccc(Cn2nc(-c3ccc(C)cc3)ccc2=O)cc1`, the Potency was 17.8 µM (active).

For the molecule `Cc1cnc(C(=O)OCC(=O)NC23CC4CC(CC(C4)C2)C3)cn1`, the Potency is 14.1 µM (active).

With `CCN(CC)C(=S)SCC(=O)c1ccccc1`, the Potency was 28.2 µM (active).
